# VP16 counter: counter-screen for ROR gamma inhibitors: Gal4-VP16 reporter | hit rate 3.5% among 310,000 | Drosophila S2 Gal4-VP16 UAS-luciferase, luminescence, 20 h | Potency, µM (top dose mostly 53.6 µM), actives largely listed as inhibitors;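 further: Gal4-VP16 expression switched on by copper sulfate through the metallothionein promoter; nearly all actives have a fitted effect of over 50% in size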
# ELG1 DNA repair: inhibitors of ELG1-dependent DNA repair in HEK293T cells; HEK293T ELG1-luciferase reporter, luminescence, 16 h; DNA damage induced by 5-fluorouridine; Potency, µM (highest dose often 46.1 µM), hits mostly inhibitors; hit rate 2.3% among 330,000; AID 504467; further: nearly all actives have a fitted effect of over 55% in size
#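 Cells (2,000 per well) received 5-fluorouridine plus test compound or DMSO and were incubated 16 hr at 37 °C, 5% CO2. Luciferase activity was read by luminescence 30 min after ONE-Glo addition; signal suppression marked inhibition of damage-induced ELG1 function.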
# TDP1 cell noCPT: qHTS for Inhibitors of human tyrosyl-DNA phosphodiesterase 1 (TDP1): qHTS in cells in absence of CPT | DT40 Tdp1-/- hTDP1 cells, no CPT, ATP luminescence, 48 h | hit rate 15% among 420,000 | AID 686978, 2013 | Potency, µM (series often up to 46.2 µM), actives largely listed as inhibitors; further: nearly all actives have a fitted effect of over 55% in size
#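 Chicken DT40 Tdp1-/- cells stably complemented with human TDP1 were seeded at 400 cells/well with DMSO in place of 20 nM camptothecin. After compound pinning, cells grew at least 48 hr at 37 °C; viability read by CellTiter-Glo luminescence.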
# RORg inh: blocks mouse ROR gamma transcriptional activity; P51450; Drosophila S2 Gal4-RORgamma UAS-luciferase reporter, 20 h; Potency, µM (doses to about 53.6 µM), actives largely listed as inhibitors; hit rate 5.4% among 310,000; AID 2551; further: nearly all actives have a fitted effect of over 60% in size
#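 Read-out: Photinus luciferase luminescence; inhibitors lower reporter signal. Insect Schneider cells with Gal4-ROR gamma fusion under metallothionein promoter, UAS reporter; 700 uM final copper sulfate induction, 20 hr, ambient temperature.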
# TDP1 cell CPT: growth inhibition of DT40 Tdp1-/-;hTDP1 cells with camptothecin (screen for TDP1 inhibitors) | chicken DT40 Tdp1-/-;hTDP1 cells + 20 nM CPT, ATP luminescence, 48 h | Potency, µM (top dose mostly 46.2 µM), usual class: inhibitors | hit rate 12% among 420,000; further: nearly all actives have a fitted effect of over 55% in size
#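 Chicken DT40 Tdp1-/- cells stably complemented with human TDP1 were seeded at 400 cells/well in medium containing 20 nM camptothecin, exposed to pin-transferred compounds, and grown at 37 °C for at least 48 hr. Viability was read as ATP luminescence.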
# 12-LOX inh: inhibitors of human 12S-lipoxygenase ALOX12; P18054; purified 12hLO, xylenol orange hydroperoxide absorbance; Potency, µM (top dose mostly 108 µM), most hits filed as inhibitors; hit rate 1.1% among 580,000
# Target sequence (P18054 whole entry, looked up): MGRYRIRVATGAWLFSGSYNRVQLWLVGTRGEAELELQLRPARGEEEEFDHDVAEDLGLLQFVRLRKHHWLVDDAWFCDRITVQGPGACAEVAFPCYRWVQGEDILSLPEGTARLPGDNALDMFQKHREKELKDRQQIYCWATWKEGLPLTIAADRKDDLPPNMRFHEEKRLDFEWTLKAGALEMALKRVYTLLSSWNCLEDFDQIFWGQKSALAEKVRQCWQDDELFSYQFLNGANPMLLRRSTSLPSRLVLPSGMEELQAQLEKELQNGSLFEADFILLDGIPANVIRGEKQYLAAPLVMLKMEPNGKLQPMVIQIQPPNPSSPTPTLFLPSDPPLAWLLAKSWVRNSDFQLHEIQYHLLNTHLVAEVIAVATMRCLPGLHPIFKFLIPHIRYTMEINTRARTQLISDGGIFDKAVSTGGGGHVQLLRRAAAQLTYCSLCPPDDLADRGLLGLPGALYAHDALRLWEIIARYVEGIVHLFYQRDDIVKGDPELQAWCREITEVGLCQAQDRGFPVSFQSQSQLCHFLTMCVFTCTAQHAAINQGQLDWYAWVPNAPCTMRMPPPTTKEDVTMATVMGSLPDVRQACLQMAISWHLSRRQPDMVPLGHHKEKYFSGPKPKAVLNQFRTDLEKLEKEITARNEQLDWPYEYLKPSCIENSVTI
#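 Hydroperoxide product was detected by ferrous iron/xylenol orange as the 573 to 405 nm absorbance ratio. Arachidonic acid at 40 uM (final) was turned over for 30 min at room temperature by 150 nM human 12hLO, pH 7.0 Hepes buffer, after 15 min compound preincubation.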
# Hits are given with their value; i = inactive; ? = inconclusive; nt = no result given; [ ] = another dose, or the depositor's remark. Shown are actives, neighbours in structure and some others; about 15% of the full set was active somewhere. The call rests on the fitted dose curve; in most records, active means well fitted curve in the direction sought with a large enough effect; inconclusive means small, poorly fitted or top-dose-only effect, or another doubt; inactive means no such curve, though single readings can be large; an effect the other way counts as inactive or inconclusive.
SMILES,VP16 counter,ELG1 DNA repair,TDP1 cell noCPT,RORg inh,TDP1 cell CPT,12-LOX inh
C=CCOc1ccc(/C=C(\C#N)C(=O)Nc2ccccn2)cc1OC,i,i,i,i,i,10µM
Cc1nc2c(C(=O)NCCCN(CC(C)C)CC(C)C)cnn2c(C)c1Cc1c(F)cccc1Cl,nt,nt,21µM,nt,23µM,i
O=C(Nc1nnc(C2=COCCO2)o1)c1ccc(S(=O)(=O)N2CCCC2)cc1,i,i,?,i,?,i
COc1cc(/C=C/c2onc(C)c2[N+](=O)[O-])cc(OC)c1OC,nt,nt,i,nt,i,i
O=C(CC1N=C2c3ccccc3N=C(SCc3ccccc3F)N2C1=O)NCc1cccs1 (centres undefined),nt,nt,18µM,nt,?,i
Cc1ccccc1CNC(=O)C(=O)NCCC1CCCCN1S(=O)(=O)c1ccccc1 (centres undefined),nt,i,18µM,nt,16µM,i
O=C(Nc1ccccc1N1CCCCC1)C1=COCCO1,nt,i,11.6µM,nt,?,i
CNS(=O)(=O)c1cccc(C(=O)OCC(=O)Nc2ccc(OC)cc2[N+](=O)[O-])c1,i,i,6.5µM,i,33µM,i
CC(NCc1cccc(C#N)c1)c1ccc(Cl)cc1Cl (centres undefined),nt,nt,nt,nt,nt,i
Cc1ccc(C2Cn3nnc(-c4nc(-c5ccccc5C)no4)c3CO2)c(C)c1 (centres undefined),nt,nt,nt,nt,nt,i
CCc1ccc2oc(=O)cc(CN3CCC4(CC3)OCCO4)c2c1,nt,nt,nt,nt,nt,i
COc1ccc(NC(=O)c2oc3ccccc3c2CSC)cn1,i,i,?,i,i,i
COC(=O)c1cc(OC)c(OC)cc1NC(=O)c1cccc(OC)c1OC,i,?,5.8µM,i,?,i
O=C([C@H]1CCC[C@H](O)C1)N(CCc1ccc(Cl)cc1)Cc1cccnc1,nt,nt,nt,nt,nt,i
CCC1=NN(C(=O)C(=O)Nc2ccc(Br)cc2)C(O)(C(F)(F)F)C1 (centres undefined),5.01µM,i,i,2.82µM,i,?
Cc1nc(NC2CC(c3nnc(CO)n3C3CC3)C2)c2sccc2n1 (centres undefined),nt,nt,nt,nt,nt,i
Cc1ccc(NC(NC(=O)c2ccco2)C(=O)c2ccc(C)cc2)cc1 (centres undefined),nt,nt,nt,nt,nt,i
COc1ccc(-c2sc(Nc3ccccc3)n[n+]2-c2ccccc2)cc1Br,nt,?,15µM,nt,23µM,?
COc1ccc(N(Cc2cccs2)C(=O)COc2ccc(C(C)C)cc2)cc1,nt,nt,20.6µM,nt,23.1µM,i
COCCNC(=O)/C(C#N)=C/c1cccc(/C=C(\C#N)C(=O)NCCOC)c1,11µM,21µM,12µM,13µM,5.8µM,i
N#C/C(=C/c1ccc(N2CCCCC2)o1)c1cccc(F)c1,10µM,?,15µM,7.1µM,10µM,10µM
Cc1[nH]n(C(N)=S)c(=O)c1N=Nc1cccc([N+](=O)[O-])c1C,nt,?,?,nt,i,nt
Cc1cccc(/C=C/c2onc(C)c2S(=O)(=O)N2CCC(C(=O)N3CCCCCC3)CC2)c1,i,?,23µM,i,?,i
O=C1c2ccccc2C(=O)c2c1cccc2N(CCO)CCO,i,i,i,?,i,i
CC(C)c1ccc(-c2csc3ncnc(N4CCN(C)CC4)c23)cc1,i,12µM,12µM,i,16µM,?
SMILES,VP16 counter,ELG1 DNA repair,TDP1 cell noCPT,RORg inh,TDP1 cell CPT,12-LOX inh
O=C(O)c1cccc(C2CCCN(C(=O)c3ccccc3-n3cccn3)C2)c1 (centres undefined),nt,nt,nt,nt,nt,i
CCOC(=O)C1=C(CC)Nc2ccccc2N=C1NC(=O)c1ccc(S(=O)(=O)N2CCOCC2)cc1,i,i,?,i,?,i
O=C(NC(=S)NCC1CCCO1)c1ccco1 (centres undefined),i,i,i,i,i,?
CCCN(Cc1cccs1)C(=O)Nc1ccccc1OC,nt,nt,nt,nt,nt,i
CN(C)CCCN(C(=O)c1ccc(S(=O)(=O)N2CCCC2)cc1)c1nc2ccc(Br)cc2s1,?,i,21µM,?,23µM,i
O=C(c1ccc2c(c1)N(Cc1cccc(Cl)c1)C(=O)c1ccccc1S2(=O)=O)N1CCN(c2cccc(C(F)(F)F)c2)CC1,nt,nt,?,nt,i,i
COc1ccccc1N1CCN(C(c2cccs2)C(C)NC(=O)c2ccco2)CC1 (centres undefined),i,?,?,i,?,i
Cc1cc(C)cc(NC(=O)c2cc3ccccc3oc2=O)c1,nt,nt,nt,nt,nt,i
CCOC(=O)c1ccccc1NC(=O)CN(c1ccccc1)S(=O)(=O)c1ccc(OCC)cc1,nt,nt,15µM,nt,23µM,i
COC(=O)C1=CN(c2ccc(F)cc2)C=C(C(=O)OC)C1c1cccc(Br)c1,i,i,?,i,23µM,i
Cc1ccc(-n2c(=O)c3c4c(sc3n3c(=S)[nH]nc23)CCC4)cc1,i,i,i,11µM,i,?
Cc1cc2nc(-c3ccc(Cl)cc3)c(CC(C)(C)C)n2c(C)c1Br,nt,nt,?,nt,15µM,?
CC(C)Oc1ccc(C(=O)NC2=NCCS2)cc1,i[10 µM],?,i,10µM,i,i
COc1ccc(CCNC(=O)c2ccc3c(c2)N(Cc2cccc(Cl)c2)C(=O)c2ccccc2S3=O)cc1OC (centres undefined),nt,nt,?,nt,?,i
O=C(NCc1cccs1)c1ccc(Cn2c(SCc3cccc(F)c3)nc3cccnc32)cc1,nt,nt,18µM,nt,26µM,i
CCOc1ccc2c(ccc(/C=C/c3cc(C)c4cccnc4c3O)[n+]2C)c1,nt,nt,5.2µM,nt,2.6µM,nt
CCCCNc1nc2c(c(=O)n(Cc3ccc(Cl)c(Cl)c3)c(=O)n2C)n1C,nt,nt,29.1µM,nt,?,i
COc1ccc(S(=O)(=O)NC(C)c2ccccc2)cc1-c1noc(C(C)(C)C)n1 (centres undefined),nt,nt,nt,nt,nt,i
CN(CC(=O)Nc1cccc(Cl)c1)S(=O)(=O)c1ccc2[nH]c3c(c2c1)CCCC3,nt,nt,23µM,nt,?,?
CC1CN(C)C(C)CC1OC(=O)C(c1ccccc1)c1ccccc1 (centres undefined),nt,nt,23µM,nt,?,i
Cc1ccc(OCC(=O)NC(=S)Nc2cccc(NC(=O)c3ccccc3)c2)cc1,i,i,i,i,i,i
COc1cc2ncnc(Nc3cccc(Br)c3)c2cc1OC,i,nt,?,?,17µM,?
CCCCNC(=O)C1CCN(c2nc3ccc(C)cc3[nH]2)CC1,nt,nt,i,nt,i,i
